Source: PubChem
TROY signal inh: TROY signaling inhibition. Q293 LMP1-TROYcd NF-kB luciferase reporter, 4 h. inhibition, % at 10 µM. 0.98% of 360,000 active;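 active means compounds whose plate-normalised and pattern-corrected inhibition of the luciferase reporter signal at the single screening dose is 50% or more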
TWEAK Fn14 block: TWEAK-Fn14 signaling inhibition; TWEAK-stimulated Fn14 reporter cells, luciferase luminescence, 8 h; inhibition, % at 10 µM; 2% of 360,000 active; AID 1159606; in the data active means inhibition above about 50%
LGR2 inh: Drosophila LGR2 receptor signaling inhibition; AID 720647; HEK293 LGR2, CRE-luciferase, bursicon-stimulated, 4 h; inhibition, % at 9.99 µM; 0.35% of 380,000 active;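 active means drop in luminescence signal, shown as inhibition above about 50% in the replicate tests, limit read from the data, passing the limit was not always enough; inconclusive means probably only some replicates passing the limit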;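 further: agonist challenge used bursicon conditioned medium at about half maximal strength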
EWS-Fli block: EWS/Fli transcriptional activity inhibition; inhibition, % at 12.6 µM; A673 NR0B1-luciferase reporter, viability-normalised; 0.67% of 350,000 active;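 active means mean inhibition of at least 50% after viability correction, with every replicate also passing that limit; inconclusive means mean reaches 50% but only one of two replicates passes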;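 further: firefly luciferase signal divided by Alamar Blue viability fluorescence both relative to DMSO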
EBV LMP1 NFkB: Epstein-Barr LMP1 NF-kappaB reporter inhibition; LMP1-induced NF-kappaB luciferase reporter cells, luminescence; inhibition, % at 12.5 µM; 0.69% of 350,000 active; in the data active means inhibition above about 41%; inconclusive means no clear call, values can overlap the other calls
A number is an active result; - = inactive; ? = inconclusive; . = not tested or not shown. This is a sample that favours compounds with a hit; in the whole collection about 2.6% have one here.

SMILES	TROY signal inh	TWEAK Fn14 block	LGR2 inh	EWS-Fli block	EBV LMP1 NFkB
O=C(Oc1c(Cl)cc(Cl)c2cccnc12)c1ccco1	58	86	.	.	-
CCN(CC)CCCN(Cc1cc2cc3c(cc2[nH]c1=O)OCCO3)C(=O)Nc1ccccc1	78	-	.	.	-
CCOC(=O)N1CCN(Cc2nc3cc(NC(=O)CC)ccc3n2C)CC1	-	-	-	-	-
O=C(C[C@@H]1C=C[C@@H](NC(=O)Nc2cccc(F)c2)[C@@H](CO)O1)NCC1CC1	.	.	-	-	.
COc1ccc(-c2ccc3c(c2)O[C@@H](CN(C)C(=O)Nc2ccccc2F)[C@@H](C)CN([C@@H](C)CO)S3(=O)=O)cc1	.	.	-	-	.
COc1ccc(Cn2c(O)c(C=Nc3ccc(OC)cc3)c3ccccc3c2=O)cc1	-	-	-	.	-
CO[C@@H]1CC[C@H]2CCOc3c(C#N)cccc3C(=O)N(C)[C@H](C)C(=O)N(C)C[C@@H]1O2	.	.	-	-	.
CCOc1ccc(C(=O)N/N=C/c2cccc3cccnc23)cc1	-	-	.	.	-
COc1ccc(-c2csc(NC(=O)CSc3nc(SC)ns3)n2)cc1	54	69	-	-	-
COc1ccc(-c2coc3c(C(=O)Nc4cccnc4)cccc23)c(C)c1	-	66.0	-	-	.
Cc1cnc(NC(=O)c2ccc3c(c2)OCCO3)s1	85	103	96	77	79
Cn1c(=NC(=O)CCl)sc2ccccc21	-	-	-	73.5	-
Cc1cccc(S(=O)(=O)N2CC[C@@H]3[C@H](CO)Nc4ccc(C#Cc5ccc(F)cc5)cc4[C@@H]32)c1	.	.	-	-	.
C[C@H](CO)N1C[C@H](C)[C@H](CN(C)S(=O)(=O)c2ccc(C(F)(F)F)cc2)OCc2ccccc2-c2c(n(C)c3ccccc23)C1=O	.	.	53.4	-	.
COc1ccc(-n2ncc3c(N(C)C4CCCCC4)ncnc32)cc1	91	104	94	78	52
O=C(ONC(=O)C1CCCCC1C(=O)NOC(=O)c1ccccc1)c1ccccc1 (stereo not drawn)	-	51.0	-	-	-
COc1ccc(/C=C/c2nc3ccccc3n2C)cc1	-	76	96	81	54
Cc1noc(C)c1NC(=O)Nc1ccc2c(c1)C(=O)N([C@H](C)CO)C[C@H](C)[C@H](CN(C)C(=O)Nc1c(C)noc1C)OCCCC[C@H](C)O2	.	.	-	-	.
O=C1C(Cl)=C(NCc2cccnc2)C(=O)c2ccccc21	-	-	-	58.5	-
COc1ccc(C(=O)c2c(C(F)(F)F)oc3c2C(=O)c2ccccc2C3=O)cc1	-	71	.	.	85
CCOC(=O)COc1ccc2c(c1)C(=O)CC1(CCN(C(C)=O)CC1)O2	-	-	-	-	-
COc1ccc(-c2nc3ccccc3n2Cc2ccccc2)cc1	-	-	-	.	-
COc1ccc(NC(=O)CN2C(=O)NC(C)(c3ccc(C)cc3)C2=O)c([N+](=O)[O-])c1 (stereo not drawn)	-	-	-	-	51
O=C(O)c1ccc(C=C(c2nc3ccccc3s2)c2nc3ccccc3s2)cc1	-	-	-	-	-
Cc1ccc(-c2nc(NC(=O)c3nn(C)cc3[N+](=O)[O-])sc2C)cc1C	-	-	-	-	-
SMILES	TROY signal inh	TWEAK Fn14 block	LGR2 inh	EWS-Fli block	EBV LMP1 NFkB
CCOc1ccc(NC(=O)CCc2nnc3ccc(N4CCC5(CC4)OCCO5)nn23)cc1	-	-	-	-	48
CC(C)NC(=O)N(O)C1N(Cc2ccc3c(c2)OCO3)C(=S)SC1(C)C (stereo not drawn)	-	58	-	.	-
C[C@@H]1CN([C@H](C)CO)C(=O)Cc2cc(NS(=O)(=O)c3ccccc3)ccc2O[C@H]1CN(C)S(=O)(=O)c1ccc(F)cc1	.	.	-	-	.
CCOc1ccc2nc(NC(=O)c3ccoc3C)sc2c1	-	63.2	.	.	-
O=C(Nc1ccccc1)c1n[nH]c(Cn2cncn2)n1	-	-	.	.	-
COc1cccc(C2=CC(=O)C[C@H](c3ccc4c(c3)OCO4)C2)c1	-	-	.	.	48
COc1ccc(CN(C)C[C@H]2OCCCC[C@@H](C)Oc3ccc(NC(=O)Nc4ccc(C(F)(F)F)cc4)cc3C(=O)N([C@@H](C)CO)C[C@@H]2C)cc1	.	.	.	66	.
CCOC(=O)c1nn(-c2ccc3c(c2)CCN3C(C)=O)cc1O	-	65	-	-	-
COc1ccc(C(=O)N/N=C/c2ccc(OC)c(CN3CCCc4ccccc43)c2)cc1	-	58	-	.	-
COc1ccccc1N(C)S(=O)(=O)c1ccc(C(=O)OCC(=O)c2c[nH]c3ccccc23)cc1	-	51.0	-	-	-
c1ccc2c(c1)cnc1ccccc12	-	-	-	-	-
CC(=O)c1c(C)[nH]c(C(=O)Nc2nc(-c3ccc(Cl)cc3)cs2)c1C	58.1	67.7	-	.	-
CC(C)c1cn(CC[C@@H]2CC[C@@H](NC(=O)C3CCOCC3)[C@@H](CO)O2)nn1	.	.	-	.	.
O=C(C[C@H]1CC[C@H](NC(=O)Cc2cccnc2)[C@@H](CO)O1)Nc1ccccc1	.	.	-	-	.
COCCOC(=O)N1C(=O)[C@@]2(c3cc(C#CCCO)ccc31)[C@H](C(N)=O)[C@H]1C(=O)O[C@H](c3ccccc3)[C@H](c3ccccc3)N1[C@@H]2c1ccccc1OCCO	.	.	.	-	.
C[C@@H]1CCCCO[C@H](CN(C)CC2CCCCC2)[C@H](C)CN([C@@H](C)CO)C(=O)c2cc(NS(=O)(=O)c3ccc(F)cc3)ccc2O1	.	.	-	67	.
O=C(Nc1ccc(N2CCN(C(=O)c3ccccc3)CC2)cc1)c1cc2ccccc2o1	70.4	91.1	81.6	.	-
CCOc1ccc(C(c2c(NC(=O)c3ccco3)sc(C)c2C)N2CCOCC2)cc1 (stereo not drawn)	-	66.5	-	-	-
CCOC(=O)C(=Cc1ccc(-n2cncn2)cc1)C(=O)OCC	63	101	65	-	-
O=C1CCCN1Cc1ncnn1-c1ccccc1	.	64.6	.	.	-
Cn1cnc(S(=O)(=O)N2CCCCN3[C@H](C2)[C@H](c2ccc(C#CC4CC4)cc2)[C@@H]3CO)c1	.	.	.	-	.
COc1ccc(-c2nc(-c3ccc(NC(=O)c4ccncc4)cc3)no2)cc1OC	67	94	.	.	-
CCOC(=O)c1c(C)[nH]c(C(=O)N/N=C/c2ccc(OC)c(OC)c2)c1C	-	-	-	-	-
O=C(CSc1nc2ccccc2o1)N/N=C/c1ccccc1	-	-	-	.	-
Cc1ccc(/C=C/C(=O)NN2CCN(C)CC2)cc1	-	-	-	.	-
SMILES	TROY signal inh	TWEAK Fn14 block	LGR2 inh	EWS-Fli block	EBV LMP1 NFkB
Cc1cc(NC(=O)CCN2C(=O)/C(=C/c3ccccc3Cl)SC2=S)no1	-	-	-	-	-
CN(C)C(=O)C[C@@H]1CC[C@H](NC(=O)c2ccc(F)cc2)[C@H](CO)O1	.	.	-	-	.
N#C/C(=C\c1ccc(Cl)cc1Cl)c1n[nH]c(Cn2cncn2)n1	.	65	.	.	-
O=c1[nH]c(C2CCN(S(=O)(=O)c3ccc4c(c3)OCCO4)CC2)nc2c1nnn2Cc1c(F)cccc1Cl	-	55	-	-	-
O=C(CN1CCCCC1)NC(=O)NC1CCCC1	-	-	.	-	-
CC1(c2nnnn2-c2ccc3c(c2)OCCO3)CCC(=O)N1C1CCN(Cc2ccccc2)CC1 (stereo not drawn)	-	80	-	-	.
CSc1n[nH]c2nc3c(c(=O)n12)C1(CCCCC1)Cc1ccccc1-3	-	-	-	-	-
